# Data as given in PubChem BioAssay (NCI).
# This is part of a sample that, as a whole, favours compounds with a hit. Of some 79,000 tested, about 15% had one in any assay. The source made the active and inactive calls. Cut-off read from the data, not from the text of the source: active = growth inhibition above about 70%; inactive = the rest.
# Legend:
# [1] = NCI Yeast Anticancer Drug Screen. Data for the rad50 strain (AID 155);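 note: 0% = growth of vehicle-only cultures of the same strain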; settings: S. cerevisiae rad50 strain growth inhibition, hits give high values
# Summary of the method: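 Inhibition values express reduced yeast growth in compound-treated cultures relative to vehicle-treated controls.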
# [2] = NCI Yeast Anticancer Drug Screen. Data for the mec2-1 strain (AID 157); settings: S. cerevisiae mec2-1 strain, hits give high values
# Summary of the method: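 Growth inhibition is read against vehicle-treated controls after compound exposure of the mec2-1 yeast strain, which is defective in DNA damage repair or cell cycle control.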
# [3] = NCI Yeast Anticancer Drug Screen. Data for the sgs1 mgt1 strain (AID 161);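 note: 0% = growth of cultures given vehicle only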; settings: S. cerevisiae sgs1 mgt1 strain, hits give high values
# Summary of the method: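 Percent growth inhibition was derived by comparing compound-exposed mutant yeast with vehicle-exposed cultures. The strain carries alterations in DNA damage repair.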
# [4] = NCI Yeast Anticancer Drug Screen. Data for the cln2 rad14 strain (AID 165);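 note: 0% = growth equal to vehicle treated cultures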; settings: S. cerevisiae cln2 rad14 strain, hits give high values
# Summary of the method: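 Growth inhibition, relative to vehicle-treated controls, is the read-out. The test organism is a yeast strain with defined genetic alterations, cln2 rad14.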
# [5] = NCI Yeast Anticancer Drug Screen. Data for the bub3 strain (AID 167); settings: S. cerevisiae bub3 mutant strain, hits give high values
# Summary of the method: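 Steps: expose the mutant yeast strain to compound; grow alongside vehicle-treated cultures; measure growth; express inhibition against the vehicle cultures.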
# [6] = NCI Yeast Anticancer Drug Screen. Data for the mlh1 rad18 strain (AID 175); settings: S. cerevisiae mlh1 rad18 strain growth inhibition, hits give high values
# Summary of the method: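 Cells of a genetically altered yeast strain, deficient in DNA damage repair, were treated with compound. Their growth was then compared with that of vehicle-treated cultures to give inhibition.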
# [7] = at 5.0 µM (retest, dose inferred, filed as 0.5)
# [8] = at 50.0 µM (retest, dose inferred, filed as 5.0)
SMILES,"growth inhibition [1, 7]","growth inhibition [1, 8]",growth inhibition ([1]; at 50.0 µM),"growth inhibition [2, 7]","growth inhibition [2, 8]",growth inhibition ([2]; at 50.0 µM),"growth inhibition [3, 7]","growth inhibition [3, 8]",growth inhibition ([3]; at 50.0 µM),"growth inhibition [4, 7]","growth inhibition [4, 8]",growth inhibition ([4]; at 50.0 µM),"growth inhibition [5, 7]","growth inhibition [5, 8]",growth inhibition ([5]; at 50.0 µM),"growth inhibition [6, 7]","growth inhibition [6, 8]",growth inhibition ([6]; at 50.0 µM)
CCOC(=O)c1ccc2c(c1)Cc1cc([N+](=O)[O-])ccc1-2,1% (inactive),65% (inactive),43.6% (inactive),-2% (inactive),37% (inactive),15.8% (inactive),7% (inactive),72% (active),51% (inactive),-97% (inactive),12% (inactive),4.15% (inactive),43% (inactive),89% (active),80.8% (active),7% (inactive),57% (inactive),58.1% (inactive)
CSc1nc(C)cc(SCc2ccc(Cl)cc2Cl)n1,-3% (inactive),4% (inactive),-20.9% (inactive),-3% (inactive),-7% (inactive),-20.6% (inactive),-2% (inactive),8% (inactive),-0.95% (inactive),2% (inactive),-1% (inactive),-36.7% (inactive),2% (inactive),18% (inactive),75% (active),-2% (inactive),21% (inactive),-25.4% (inactive)
C#CC(=O)OCC#CCOC(=O)C#C,3% (inactive),77% (active),97.5% (active),0% (inactive),95% (active),98.5% (active),-9% (inactive),83% (active),78.2% (active),-7% (inactive),15% (inactive),49.2% (inactive),1% (inactive),76% (active),92.2% (active),5% (inactive),96% (active),96% (active)
COc1cccc2c1C(=O)c1c(O)c3c(c(O)c1C2=O)C[C@@](O)(C(O)CO)C[C@@H]3OC1CC(N(Cc2ccccc2)Cc2ccccc2)C(O)C(C)O1 (some centres not stated),45% (inactive),98% (active),86.8% (active),13% (inactive),98% (active),85.8% (active),29% (inactive),98% (active),65.6% (inactive),18% (inactive),97% (active),45.1% (inactive),20% (inactive),98% (active),62% (inactive),50% (inactive),97% (active),84% (active)
C=CCNc1nc2c(s1)C(=O)c1ccccc1C2=O,95% (active),98% (active),90.8% (active),99% (active),99% (active),93.3% (active),100% (active),99% (active),93.9% (active),76% (active),99% (active),91.8% (active),99% (active),99% (active),91.9% (active),98% (active),98% (active),88% (active)
O=C1/C(=C\c2ccc([N+](=O)[O-])o2)Oc2cc(O)ccc21,97% (active),96% (active),95.2% (active),97% (active),97% (active),91.8% (active),96% (active),96% (active),95.7% (active),98% (active),98% (active),93.6% (active),75% (active),90% (active),41.5% (inactive),97% (active),98% (active),95.7% (active)
[O-][n+]1ccccc1Sc1nc(Sc2cccc[n+]2[O-])nc(Sc2cccc[n+]2[O-])n1,98% (active),99% (active),89.8% (active),99% (active),99% (active),91.7% (active),99% (active),98% (active),92.7% (active),98% (active),98% (active),90% (active),98% (active),99% (active),90.3% (active),100% (active),99% (active),88.4% (active)
Nc1ccc2c(c1)[nH]c(=O)c1c(Cl)cccc12,-108% (inactive),47% (inactive),84.5% (active),-41% (inactive),-26% (inactive),41% (inactive),-58% (inactive),-33% (inactive),21.4% (inactive),-46% (inactive),-39% (inactive),48.5% (inactive),-50% (inactive),-42% (inactive),4.8% (inactive),-87% (inactive),-45% (inactive),55.5% (inactive)
CC(C)C(CC(C)(C)C)OC(=O)Nc1cccc2ccccc12 (configuration not stated),0% (inactive),96% (active),13.1% (inactive),-1% (inactive),98% (active),26.4% (inactive),0% (inactive),97% (active),61.8% (inactive),-17% (inactive),95% (active),6.15% (inactive),11% (inactive),96% (active),61.1% (inactive),-3% (inactive),97% (active),58.1% (inactive)
